{"source": "ChEMBL document CHEMBL3988442", "about": "“University of Dundee, Small-Polar-MMV Screening Library” (2021)", "note": "About 13,000 (27%) of roughly 48,000 compounds showed an effect of 50% or more. This is one part of the list."}
{"system": "Wolbachia pipientis", "experiment": "Anti-Wolbachia Cell-Based Screen", "assay_type": "functional", "design": "scale not given: in the data most compounds retested in dose-response had high values", "conditions": "5 µM", "units": {"Percent Effect": "%"}}
{"smiles": "COCC(=O)N1CCC2(CC1)COc1ccccc1S(=O)(=O)N(C)C2", "Percent Effect": 78.61}
{"smiles": "Cc1ccc(CC(=O)N2CCCn3nnc(Cn4cccn4)c3C2)cc1", "Percent Effect": -8.474}
{"smiles": "Cn1ccc(CN2CCC(NC(=O)NC3CCCCC3)CC2)cc1=O", "Percent Effect": -14.97}
{"smiles": "CSCc1cccc(S(=O)(=O)NCCCO)c1", "Percent Effect": -5.091}
{"smiles": "O=C(O)C(F)(F)F.c1csc(CN2Cc3nccn3CC(Cn3cncn3)C2)c1", "note": "(centres undefined)", "Percent Effect": 90.09}
{"smiles": "CCCn1cnnc1-c1nc2c([nH]1)CC(c1ccc(Cl)cc1)CNC2=O", "note": "(centres undefined)", "Percent Effect": 14.47}
{"smiles": "Cc1noc(C)c1CN(C)CCc1nc(-c2cccc(Cl)c2)no1", "Percent Effect": 0.3419}
{"smiles": "CNS(=O)(=O)CCCNC(C)(C)c1nc(C)cs1", "Percent Effect": 1.727}
{"smiles": "COc1ccc2c3c1CN(S(C)(=O)=O)CC3=CC(C)(C)CO2", "Percent Effect": 106.6}
{"smiles": "O[C@H]1Cc2ccccc2[C@H]1n1ccnc1-c1cc2n(n1)CCNC2", "Percent Effect": -8.508}
{"smiles": "COc1ccc2[nH]cc(-c3ccnc(NC4CCCC4)n3)c2c1", "Percent Effect": 98.2}
{"smiles": "COc1ccccc1-c1nc(C(=O)N2CCOCC2)n2ccncc12", "Percent Effect": 98.47}
{"smiles": "CN1CCN(C(=O)[C@H]2C[C@@H]3CCN(c4ncc(F)cn4)C[C@@H]3O2)CC1.O=C(O)C(F)(F)F", "Percent Effect": -9.48}
{"smiles": "COc1ccc(NC(C)=O)c(N2CCN(C(C)=O)CC2)n1", "Percent Effect": 4.921}
{"smiles": "COc1cnc(C2(O)CCN(C(=O)c3cccnc3)CC2)c(OC)n1", "Percent Effect": 2.765}
{"smiles": "CC(=O)N1C[C@H]2CCCN(Cc3ccc(C)o3)[C@H]2C1.O=C(O)C(F)(F)F", "Percent Effect": -21.55}
{"smiles": "CC(=O)N1CCC(c2ccnc(Nc3cncnc3)n2)CC1", "Percent Effect": 88.64}
{"smiles": "CN(C)c1cc(CNc2cncc(-n3cccn3)n2)ccn1", "Percent Effect": 94.25}
{"smiles": "O=C(CCN1C[C@H]2CC[C@@H]1CN(c1ncccn1)C2)NCc1ccco1", "Percent Effect": -5.213}
{"smiles": "Cc1cc(C)nc(CN(C)C(=O)c2cccc(CCC(C)(C)O)c2)c1", "Percent Effect": 33.03}
{"smiles": "COc1ccc(CNC(=O)N2CCN(CC(O)C3CC3)CC2)cc1.Cl", "note": "(centres undefined)", "Percent Effect": 99.74}
{"smiles": "CC(=O)Nc1ccc(S(=O)(=O)N2CCOC(Cn3ccnc3)C2)cc1", "note": "(centres undefined)", "Percent Effect": 127.1}
{"smiles": "COC(=O)C1CCCCN1C(=O)c1ccc(N(C)C)cc1F", "note": "(centres undefined)", "Percent Effect": -10.97}
{"smiles": "CC(=O)NCCNC(=O)c1cnc2c(c1)nc(-c1ccccc1Cl)n2C", "Percent Effect": -9.781}
{"smiles": "CN1CCCC[C@@H]2[C@H]1[C@@H](c1ccccc1)CCN2C(=O)c1ccccc1", "Percent Effect": -7.424}
{"smiles": "O=C1CC(C2CCCCC2)c2c(n(C3CCCC3)[nH]c2=O)N1", "note": "(centres undefined)", "Percent Effect": -0.7877}
{"smiles": "Cc1ccc(-n2ccnc2)c(C(=O)NCCOCC(F)(F)F)c1", "Percent Effect": 1.401}
{"smiles": "Cc1cccnc1CN1CCOC(Cc2cccc3ccccc23)C1", "note": "(centres undefined)", "Percent Effect": -2.143}
{"smiles": "COc1ccc(F)c(CN2CCCC(O)(CNCc3ccoc3)C2=O)c1", "note": "(centres undefined)", "Percent Effect": 4.177}
{"smiles": "Cc1ncc(CN(C)CCO)c2cc(C(=O)c3ccc(Br)cc3)oc12.Cl", "Percent Effect": 142.2}
{"smiles": "CCc1ncc2c(n1)CN(CC(O)COc1ccc(C#N)cc1)CC2", "note": "(centres undefined)", "Percent Effect": -19.89}
{"smiles": "CC(C)N1CCOC[C@H]1c1nc(C(C)(C)C)c[nH]1", "Percent Effect": -12.91}
{"smiles": "O=S1(=O)N=C(SCc2ccc(Cl)cc2)Nc2ccc(F)cc21", "Percent Effect": 26.5}
{"smiles": "COc1ccc(F)cc1CN1CCCC1Cn1nc(C)nc1C", "note": "(centres undefined)", "Percent Effect": 149.5}
